Compound activity: PubChem, National Center for Advancing Translational Sciences (NCATS)
The list is not random: actives were taken first. Their share in the collection is about 21%.
Pf growth 96h – inhibits malaria parasite growth, 96 h. AID 504834. Potency, µM (series often up to 28.7 µM), actives largely listed as inhibitors. P. falciparum luciferase reporter growth, 96 h. 320,000 compounds, 6.9% hits
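Infected RBCs, 2% Hct / 0.05% parasitemia final; luciferase-reporter P. falciparum; cpd 96 h, 37 C, 5% CO2; luciferase detection reagent; luminescence.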
Pf growth 48h – inhibits P. falciparum growth in the first generation, 48 h; Potency, µM (titrated, usually from 28.7 µM), hits mostly inhibitors; 310,000 compounds, 5.9% hits; P. falciparum luciferase growth in erythrocytes, 48 h
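First compound was added to culture medium, then infected red cells at 0.1% parasitemia and 2% hematocrit (final). After incubation at 37 C under 5% CO2, luciferase detection reagent was dispensed and light output recorded.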
Shiga toxin inh – Shiga toxin inhibition | inhibition, % at 38.7 µM | 290,000 compounds, 9.2% hits | AID 2315 | Vero cells, Shiga toxin protein synthesis inhibition reporter; in the data active = inhibition mostly above about 28%, no sharp cut-off; inactive = mostly below about 43%
CHX counter – counter-screen for Shiga toxin inhibitors: cycloheximide protein synthesis inhibition | cell reporter, cycloheximide protein synthesis inhibition counterscreen | max response, % | 300,000 compounds, 12% hits | AID 2314; in the data active = max response mostly above about 13%, no sharp cut-off; inactive = mostly below about 14%; note: read at 38.3 µM for the half of the compounds with a filed dose
Large screens that a line does not name were inactive. Unless noted, calls come from the whole dose curve; as a rule, active = well fitted inhibition curve with a large enough effect; inconclusive = small, poorly fitted or top-dose-only effect, or another doubt; inactive = no such curve, though single readings can be large or run the other way.

Cc1c(CCCN)c2ccccc2n1Cc1ccccc1	Pf growth 96h inconclusive, Pf growth 48h inconclusive
Cn1cc(C(=O)Nc2ccc(C#N)cc2)c2ccccc2c1=O	none
CCCCCc1n[nH]c2c1CCCC2	none
Cc1csc(SCC(=O)c2cc(C)n(Cc3cccs3)c2C)n1	Shiga toxin inh 32, CHX counter 17 (no result: Pf growth 96h)
Cc1cc(Cl)ccc1OCC(=O)NNC(=O)c1cccnc1	none
NC(=S)N/N=C/c1cc([N+](=O)[O-])ccc1OCCOc1ccccc1	none (no result: Pf growth 48h)
CC(C)CC(=O)NC(=S)Nc1ccc(NC(=O)c2cccs2)cc1	Pf growth 96h 5.2µM (no result: Pf growth 48h)
COc1ccc2c(=O)c(-c3ccccc3)c(C)oc2c1	Shiga toxin inh 34
O=C(c1ccccc1)c1ccc2nc(-c3ccco3)c(-c3ccco3)nc2c1	Shiga toxin inh 56, CHX counter 36
Cc1ccc(C2C(=O)c3ccccc3C2=O)cc1	CHX counter 18.5
CC(=O)Nc1cnc(NC(=O)c2cccc(F)c2)cc1C	Shiga toxin inh 55, CHX counter 50
O=C1CCCN1C(=O)CSc1ccc2ccccc2n1	none (no result: Shiga toxin inh, CHX counter)
CC(C)(C)OC(=O)CNC(=O)c1nc[nH]c1C(=O)N1CCc2ccccc2C1	none
CCOC(=O)Nc1ccc(NC(=O)c2ccccc2F)cc1	Shiga toxin inh 85, CHX counter 18
Brc1ccccc1C1CC(c2ccccc2)=Nc2ccccc2N1 (stereo not given)	Shiga toxin inh 91, CHX counter 97
O=C(NCC1COc2ccccc2O1)c1ccc(NC(=O)c2ccco2)cc1 (stereo not given)	Pf growth 48h inconclusive
O=C(Nc1nc2ccc(SC(F)F)cc2s1)c1ccc(NS(=O)(=O)c2ccc(F)c(F)c2)cc1	Pf growth 96h inconclusive, Shiga toxin inh 79, CHX counter 41
O=c1c2cc(Br)ccc2[nH]c(=S)n1Cc1ccccn1	Pf growth 96h inconclusive, CHX counter 24
COc1ccc(-c2cccc(C3C4C=CCCC4(C)C(=O)N3Cc3ccccc3)c2)cc1 (stereo not given)	none (no result: Pf growth 96h, Pf growth 48h)
O=[N+]([O-])c1ccccc1CNCCc1c[nH]c2ccccc12	Pf growth 48h 2.9µM
Cc1ccccc1N=C1Nc2ccccc2CS1	Shiga toxin inh 121.5, CHX counter 29.0
CN(C)CCn1c2c(c(SCC(=O)Nc3ccc4c(c3)OCCO4)nc1=O)CCC2	none (no result: Shiga toxin inh, CHX counter)
CC(C)c1ccc(CNc2ccc([N+](=O)[O-])cn2)cc1	Shiga toxin inh 74, CHX counter 55
CCOC(=O)c1c(C)[nH]c(C2=NNC(=Nc3cccc(Cl)c3)SC2)c1C	Pf growth 96h 2.1µM, Pf growth 48h 2.1µM
CCOC(=O)n1c(=O)n(Cc2ccc(Cl)c(Cl)c2)c2ccccc21	Pf growth 96h inconclusive, Pf growth 48h inconclusive
Cc1ccc(-c2cc(C(=O)Nc3cc(C)on3)no2)cc1	none
COc1ccc(CNC(=O)CCSCc2cccc(F)c2)cc1	Pf growth 96h inconclusive
Cc1oc(-c2ccccc2Cl)nc1CS(=O)(=O)CC(=O)N1CCOCC1	none
CC(NC(=O)CNC(=O)c1ccc2c(c1)OCO2)c1ccc(S(N)(=O)=O)cc1 (stereo not given)	none (no result: Shiga toxin inh, CHX counter)
CCn1cc(Br)c(C(=O)Nc2ccccc2C(=O)OC)n1	none
COCCCNC(=O)c1c(N)n(-c2ccc3c(c2)OCO3)c2nc3ccccc3nc12	Pf growth 48h 6.57µM
CN(CC(=O)Nc1ccccc1Cl)C(=O)c1cc(-c2cccs2)nn1-c1ccccc1	none (no result: Shiga toxin inh, CHX counter)
CCN(CC)C(=O)c1ccc(C(=O)Nc2ccc(F)cc2)cc1	none (no result: Shiga toxin inh, CHX counter)
C[C@H](O)c1[nH]c2cc(F)ccc2c1[C@H](C)O	Pf growth 96h inconclusive, Pf growth 48h inconclusive
O=C(O)CCC1COc2ccccc2O1 (stereo not given)	none (no result: Pf growth 96h)
O=C1c2ccccc2C(=O)C1c1ccncc1	CHX counter 22.2 (no result: Pf growth 96h)
CCOCCCNC(=O)c1c(N)n(-c2ccc3c(c2)OCO3)c2nc3ccccc3nc12	Pf growth 96h inconclusive, Pf growth 48h inconclusive
Clc1cccc(N/N=C/c2ccc(N3CCOCC3)s2)c1	Pf growth 96h inconclusive, Pf growth 48h inconclusive, CHX counter 23
Cc1ccccc1Sc1ncnc2onc(C)c12	Pf growth 96h 8.28µM (no result: Pf growth 48h)
CCOC(=O)c1cc2c(ccn2C)n1Cc1ccc(C#N)cc1	Pf growth 96h 4.15µM
